# Source: PubChem BioAssay
# An excerpt weighted towards active compounds, which were near 19% of everything screened.
# HT1080-NT tox: kills 2HG-producing HT-1080-NT fibrosarcoma cells; HT-1080-NT fibrosarcoma viability, CellTiter-Glo ATP luminescence, 48 h; Potency, µM (titrated, usually from 46.1 µM), for inactives: at the highest dose activity, negative = less viability, most hits filed as cytotoxic; 360,000 tested, 1.6% active; AID 686970;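 further: NT is the 2HG producing partner of a matched IDH1 knockdown line; potency means the concentration at half of the fitted maximal effect; 0% = DMSO-treated cells and -100% = media-only wells without cells; nearly all actives have a fitted effect of over 55% in size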
#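 Compounds were tested in concentration-response format on HT-1080-NT cells for 48 hours at 37 degrees C. Cell viability came from CellTiter-Glo luminescence; curves were classified by r2, response magnitude and activity.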
# TDP1 cell CPT: growth inhibition of DT40 Tdp1-/-;hTDP1 cells with camptothecin (screen for TDP1 inhibitors) | chicken DT40 Tdp1-/-;hTDP1 cells + 20 nM CPT, ATP luminescence, 48 h | Potency, µM (top dose mostly 46.2 µM), for inactives: top-dose activity change, negative = growth inhibition, actives largely listed as inhibitors | 420,000 tested, 12% active; further: potency means the concentration at half of the fitted maximal effect; nearly all actives have a fitted effect of over 55% in size
#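 Chicken DT40 Tdp1-/- cells stably complemented with human TDP1 were seeded at 400 cells/well in medium containing 20 nM camptothecin, exposed to pin-transferred compounds, and grown at 37 °C for at least 48 hr. Viability was read as ATP luminescence.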
# IL1B secr inh: inhibitors of inflammasome signaling (IL-1 beta secretion); THP-1 LPS/ATP IL-1B secretion, AlphaLISA, 16 h; stronger effect = lower value; activity change, % at 57.5 µM; 360,000 tested, 4.7% active; AID 743279; in the data active means activity change below about -50%; inconclusive means mostly about -30% to -49%
#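 THP-1 cells pretreated 1 hr with compounds (up to 57.5 uM final), then stimulated with LPS (250 ng/mL final) plus ATP (1.25 mM final); secreted IL-1B measured by AlphaLISA after 16 hr, decreased signal indicating inhibition.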
# HT1080 IDH1KD tx: toxicity to HT-1080 IDH1 knockdown cells (counter line). HT-1080 IDH1 knockdown viability, ATP luminescence, 48 h. Potency, µM (top dose mostly 46.1 µM), inactives show top-dose activity, negative = toxicity, usual class: cytotoxic. 360,000 tested, 2% active. AID 686971;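 further: potency means the concentration at half of the fitted maximal effect; 0% = DMSO wells and -100% = cell-free medium wells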
#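 Luminescent ATP read-out (CellTiter-Glo, 10 min at room temperature) after 48 h compound exposure at 37 °C gave viability of IDH1-knockdown HT-1080 cells. Activity was normalised to DMSO and cell-free wells, then fitted as concentration-response curves.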
# DT40 TDP1 no CPT: qHTS for Inhibitors of human tyrosyl-DNA phosphodiesterase 1 (TDP1): qHTS in cells in absence of CPT | Potency, µM (titrated, usually from 46.2 µM), for the others: at the top dose activity change, negative = growth inhibition, hits mostly inhibitors | AID 686978, 2013 | DT40 Tdp1-/- hTDP1 cells, no CPT, ATP luminescence, 48 h | 420,000 tested, 15% active; further: potency means the concentration at half of the fitted maximal effect; nearly all actives have a fitted effect of over 55% in size
#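 Readout: luminescence from CellTiter-Glo after 30 min in the dark at RT. Cells: DT40 Tdp1-/- with stable hTDP1, 400/well. Exposure: compounds alone, ≥48 hr, 37 °C.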
# * = called active by the depositor; u = inconclusive; x = no result shown; [ ] = another dose, or the depositor's remark. Unless noted, the call rests on the fitted dose curve; in most records, active means well fitted curve in the direction sought with a large enough effect; inconclusive means small, poorly fitted or top-dose-only effect, or another doubt; inactive means no such curve, though single readings can be large; an effect the other way counts as inactive or inconclusive. Unless noted, on the % scale 0 is the no-effect control and ±100 the full control effect.
SMILES,HT1080-NT tox,TDP1 cell CPT,IL1B secr inh,HT1080 IDH1KD tx,DT40 TDP1 no CPT
COc1ccc(NC(=O)C2CCCN(C(=O)Nc3ccc(F)cc3)C2)cc1 (stereo unspecified),4%,7%,-4,-3%,-1%
COc1ccccc1NC(=O)C1=C(C)NC2=C(C(=O)CC(c3ccc(OC)c(OC)c3)C2)C1c1coc2ccccc2c1=O (stereo unspecified),-1%,u,-24,-12%,u
O=C(NCc1ccco1)C1CCCN1C(=O)Nc1ccc(Cl)cc1 (stereo unspecified),1%,u,-10,2%,16µM*
Oc1cc(-c2nc3ccccc3s2)cc2c1OCCN(Cc1cccn1-c1ccccn1)C2,x,2%,x,x,0%
COc1ccc(NC(=O)CCc2nc3ccccc3c(=O)[nH]2)cc1S(=O)(=O)N1CCCCC1,-17%,-26%,6,-12%,-26%
Cc1ccccc1CN1C(=O)CSCC1(C)C(=O)NCc1ccccc1 (stereo unspecified),8%,-5%,-15,8%,-16%
Cc1ccc(OCCCSc2nc(-c3ccc(C(C)(C)C)cc3)nc3cc(=O)[nH]n23)cc1C,x,u,x,x,26µM*
O=C(COc1ccc(F)cc1Cl)Nc1cccc(S(=O)(=O)N2CCCC2)c1,1%,u,-52*,2%,-26%
CC(C)Sc1ccccc1C(=O)Nc1ccc2c(c1)n(C)c(=O)n2C,-23%,-18%,43,-13%,u
Cc1ccccc1-n1c(SCc2ccccn2)nc2n[nH]c(C)c2c1=N,-18%,21µM*,u,-21%,16µM*
CC(=O)OCC(=O)[C@@]1(O)CCC2C3CCC4=CC(=O)CC[C@]4(C)C3C(O)C[C@]21C (stereo partly specified),x,12%,x,x,-28%
O=C(Nc1ccc2c(c1)N(Cc1ccccc1)C(=O)c1ccccc1S2)NC1CC1,-16%,-3%,-8,-5%,-12%
O=C(NCc1ccc(Cl)nc1)c1ccc2nc([C@@H]3O[C@H](CO)[C@H](O)[C@H](O)[C@H]3O)[nH]c2c1,22%,3%,18,10%,8%
O=c1c2ccccc2oc2cc(OCc3ccc(F)cc3)cc(O)c12,14%,-7%,24,4%,-2%
COc1ccccc1NC(=O)Nc1nc(C(N)C(C)C)cs1 (stereo unspecified),u,u,-27,u,21µM*
CCOC(=O)C1CCN(C(=O)c2nn(-c3ccc(OC)c(Cl)c3)c(=O)c3c2c2ccccc2n3C)CC1,x,21µM*,x,x,15µM*
Cc1ccc2c(COC(=O)CNC(=O)c3ccco3)cc(=O)oc2c1C,0%,-3%,-11,-1%,-8%
O=C(NCc1ccccc1Cl)c1cc2ccccc2o1,x,-3%,x,x,-2%
CC(NCc1ccc(-c2ccccc2)cc1)C(O)c1ccccc1 (stereo unspecified),u,u,-96*,15µM*,18µM*
NC(=O)c1ccc(NC(=O)C2CCCC2)cc1,5%,20%,4,15%,9%
CC(C(=O)NC1CCCCC1)N1CCN(C)CC1 (stereo unspecified),4%,-5%,-28,9%,25%
CC(C)c1ccc(CC(=O)N2CCC2(C)C(=O)Nc2ccccc2)cc1 (stereo unspecified),-7%,u,2,-19%,u
NC(=S)NN=Cc1nccc2c(C(F)(F)F)cccc12,u,0.52µM*,127,u,0.73µM*
CN(CCOc1ccc(Cl)cc1)C(=O)c1cccc(S(=O)(=O)N2CCN(Cc3ccccc3)CC2)c1,u,15µM*,u,u,21µM*
COc1cc(Cl)c(NC(=O)c2cc(CN3CCCC3)on2)c(OC)c1,x,2%,x,x,-22%
SMILES,HT1080-NT tox,TDP1 cell CPT,IL1B secr inh,HT1080 IDH1KD tx,DT40 TDP1 no CPT
COCCNC(=O)/C(C#N)=C/c1ccc(N2CCOCC2)o1,25%,-3%,-10,22%,5%
Nc1nc2ccccc2cc1C(=O)NCCCCc1ccccc1,u,2.1µM*,52,u,1.6µM*
Cc1ccc(-n2ncc(C(=O)NCc3ccccn3)c2C2CCN(C(=O)OC(C)(C)C)CC2)c(C)c1,x,u,x,x,21µM*
COc1ccc(CCNC(=O)C2CCC(CNc3c(N4CCCC4)c(=O)c3=O)CC2)cc1OC (stereo unspecified),1%,3%,1,3%,-16%
COc1ccc(NS(=O)(=O)c2cccc(NC(=O)c3cnccn3)c2)cc1Br,-25%,16µM*,-20,-18%,18µM*
CCCCC(CC)CNC(=O)Cn1c(=O)[nH]c2ccsc2c1=O (stereo unspecified),6%,0%,-9,3%,-4%
O=C(NCc1ccc(Cl)c(Cl)c1)c1cc(C2CCCCN2C(=O)CCc2ccccc2)on1 (stereo unspecified),7%,u,-12,10%,u
C=Cc1ccc(CSc2nc(-c3ccc(C)cc3)nc3c2Cc2c(CO)cnc(C)c2O3)cc1,x,15µM*,x,x,16µM*
CC(C)COC(=O)N1CCCCC1c1cc(C(=O)NCc2ccc(F)cc2)no1 (stereo unspecified),-6%,u,-12,-20%,21µM*
O=C(Oc1ccc(-c2cnc3ccccc3n2)cc1)c1ccc(Cl)c([N+](=O)[O-])c1,12%,-22%,9,9%,u
NS(=O)(=O)c1cccnc1Nc1c(Cl)cccc1Cl,10%,-22%,-13,6%,-28%
Cc1cc(-c2ccc(C)c(S(=O)(=O)N(C(C)C)C3CCCCC3)c2)on1,x,21µM*,x,x,u
O=C(/C=N/NC(=O)c1ccc(Cl)cc1Cl)c1ccccc1,-18%,u,-77*,u,u
CN1CCN(c2nc(-c3ccc(Br)cc3)nnc2-c2ccccc2)CC1,u,16µM*,-58*,21µM*,12µM*
Cc1ccc2nc(-c3ccc(NC(=O)COC(=O)c4ccco4)cc3)sc2c1,u,-22%,-51*,u,u
CSc1ccccc1NC(=O)c1cc(-c2cccnc2)nc2ccc(Br)cc12,-4%,u,u,2%,21µM*
Oc1c(Cl)cc(Cl)cc1Sc1cc(Cl)cc(Cl)c1O,x,u,x,x,23µM*
COc1cccc(C(CNC(=O)c2ccc(Cl)c(S(=O)(=O)N3CCCC3)c2)N(C)C)c1 (stereo unspecified),0%,u,-14,9%,21µM*
CCCCNC(=O)C(CC)Sc1nc2ccccc2c(=O)n1CCc1ccc(OC)c(OC)c1 (stereo unspecified),x,8.2µM*,x,x,8.2µM*
Cc1ccc(N(C)S(=O)(=O)c2ccc(-c3coc(C)n3)cc2)cc1,x,-27%,x,x,u
